# Several values for one entry are separate records, joined by “and”; a condition that tells them apart may be missing. Equal entries are not always repeated. The source holds several records for some structures; these can differ, active in one and inactive in another. Activity calls are given as the source filed them. Rule for the calls: active = hit-call score of the fitted dose curve at least 0.9, where 1 is the maximum; inactive = score below 0.9.
# Experiments:
# [1] = target: Transcription factor E2F1 (Homo sapiens) (UniProt Q01094); test: ATG_E2F_CIS: Attagene CIS-FACTORIAL HepG2 Assay for human E2F Transcription Factor 1 (AID 2282935); conditions: HepG2 Attagene cis-reporter, E2F reporter RNA transcripts; actives raise or lower the signal
# Transcription factor E2F1 (Homo sapiens), sequence (Q01094 whole entry, looked up): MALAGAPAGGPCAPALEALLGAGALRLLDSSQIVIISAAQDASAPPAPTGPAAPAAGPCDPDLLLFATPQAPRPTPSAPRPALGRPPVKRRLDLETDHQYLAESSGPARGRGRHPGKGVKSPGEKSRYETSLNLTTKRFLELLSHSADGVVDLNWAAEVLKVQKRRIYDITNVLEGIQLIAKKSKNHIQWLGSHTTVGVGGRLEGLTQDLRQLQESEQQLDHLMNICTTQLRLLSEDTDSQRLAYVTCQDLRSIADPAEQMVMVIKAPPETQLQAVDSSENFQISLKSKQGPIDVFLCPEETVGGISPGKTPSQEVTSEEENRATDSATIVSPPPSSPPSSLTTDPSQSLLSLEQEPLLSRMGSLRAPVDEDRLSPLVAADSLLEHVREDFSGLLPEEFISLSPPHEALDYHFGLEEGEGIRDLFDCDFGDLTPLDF
# Summary of the method: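 Gain or loss of reporter transcript, fitted against DMSO, reflects E2F1-driven transcription. Transiently transfected HepG2 dosed 24 h before RNA isolation. Quantified by fluorescent RT-PCR products separated by capillary electrophoresis.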
# [2] = ATG_E_Box_CIS: Attagene CIS-FACTORIAL HepG2 Assay for human Enhancer Box (E-box) (AID 2282936); conditions: HepG2 E-box cis-reporter transcription, actives raise or lower the signal
# Summary of the method: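 E-box-driven reporter transcripts measured in transiently transfected HepG2 after 24 h exposure: RNA reverse-transcribed, PCR-amplified, fluorescently labelled, digested and resolved by capillary electrophoresis. Gain or loss relative to DMSO.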
# [3] = ATG_M_61_CIS: Attagene CIS-FACTORIAL HepG2 Assay for M61 Transcription Factor (Internal Marker) (AID 2282937); conditions: HepG2 Attagene CIS-FACTORIAL M61 internal marker reporter; actives raise or lower the signal
# Summary of the method: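 Readout is reporter mRNA by RT-PCR, fluorescent primer extension and capillary electrophoresis, with gain or loss fitted relative to DMSO. Transfected HepG2 cells carrying endogenous-TF-driven cis reporters were exposed to chemicals for 24 hours.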
# [4] = ATG_EGR_CIS: Attagene CIS-FACTORIAL HepG2 Assay for human Early Growth Response 1 (EGR1) (AID 2282938); conditions: HepG2 Attagene CIS-FACTORIAL EGR reporter mRNA; actives raise or lower the signal
# Summary of the method: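 After 24 h compound exposure, RNA from reporter-transfected HepG2 cells was reverse-transcribed, PCR-amplified, fluorescently labelled and resolved by capillary electrophoresis. EGR1 reporter transcript changes, up or down, were fitted against DMSO, reflecting endogenous transcription-factor activity.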
# [5] = ATG_M_19_CIS: Attagene CIS-FACTORIAL HepG2 Assay for M19 Transcription Factor (Internal Marker) (AID 2282939); conditions: HepG2 Attagene CIS-FACTORIAL M19 internal marker reporter; actives raise or lower the signal
# Summary of the method: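 HepG2, MRTU transient transfection, 24 h dosing. Total RNA → RT-PCR → 6-FAM primer extension → HpaI digest → CE fluorescence. Bidirectional curve fit, DMSO negative control.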
# [6] = ATG_ERE_CIS: Attagene CIS-FACTORIAL HepG2 Assay for Estrogen Response Element (ERE) (AID 2282940); conditions: HepG2 ERE cis-reporter, Attagene RNA transcript; actives raise or lower the signal
# Summary of the method: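 After a 24 h chemical treatment, RNA from reporter-transfected HepG2 cells is reverse-transcribed, PCR-amplified and fluorescently labelled. Fragments separated by capillary electrophoresis give reporter signal; DMSO serves as negative control.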
# [7] = ATG_Ets_CIS: Attagene CIS-FACTORIAL HepG2 Assay for human Erythroblast Transformation Specific (ETS) (AID 2282941); conditions: HepG2 ETS cis-reporter transcription, actives raise or lower the signal
# Summary of the method: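 Bidirectional fit versus DMSO of reporter mRNA signal, detected by RT-PCR and capillary electrophoresis in HepG2 cells transiently transfected with cis-element reporters and dosed 24 h.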
# [8] = target: Hepatocyte nuclear factor 3-beta (Homo sapiens) (UniProt Q9Y261); test: ATG_FoxA2_CIS: Attagene CIS-FACTORIAL HepG2 Assay for human Forkhead box A2 (FOXA2) (AID 2282942); conditions: HepG2 cis-reporter transcription factor activity, 24 h; actives raise or lower the signal
# Hepatocyte nuclear factor 3-beta (Homo sapiens), sequence (Q9Y261 whole entry, looked up): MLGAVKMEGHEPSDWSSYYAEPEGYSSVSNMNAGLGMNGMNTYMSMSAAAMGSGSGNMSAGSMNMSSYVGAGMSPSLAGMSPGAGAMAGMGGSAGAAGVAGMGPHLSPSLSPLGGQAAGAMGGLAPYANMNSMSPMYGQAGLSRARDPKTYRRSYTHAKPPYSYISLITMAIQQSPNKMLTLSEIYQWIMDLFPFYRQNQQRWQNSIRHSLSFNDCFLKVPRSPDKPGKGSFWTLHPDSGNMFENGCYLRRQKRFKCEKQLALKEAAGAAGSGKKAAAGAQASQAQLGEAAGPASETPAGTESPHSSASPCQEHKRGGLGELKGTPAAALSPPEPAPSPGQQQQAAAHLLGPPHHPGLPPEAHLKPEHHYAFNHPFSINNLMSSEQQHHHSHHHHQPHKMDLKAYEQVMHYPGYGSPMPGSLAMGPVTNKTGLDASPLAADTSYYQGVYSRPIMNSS
# Summary of the method: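 Endogenous transcription factor activity is captured via cis-element-driven reporter transcripts in transfected HepG2. Total RNA taken at 24 h post-dosing; labelled RT-PCR products resolved by capillary electrophoresis. Gain or loss fitted versus DMSO.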
# [9] = ATG_FoxO_CIS: Attagene CIS-FACTORIAL HepG2 Assay for human Forkhead box O (FoxO) (AID 2282943); conditions: HepG2 Attagene cis-reporter, FoxO element, mRNA; actives raise or lower the signal
# Summary of the method: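 HepG2, transient MRTU transfection (cis element, endogenous TFs). Dose 24 h. TriZol RNA → oligo(dT) RT → PCR → 6-FAM primer extension → HpaI cut → CE. Gain/loss vs DMSO.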
# [10] = ATG_GATA_CIS: Attagene CIS-FACTORIAL HepG2 Assay for human GATA Binding Protein (AID 2282944); conditions: HepG2 GATA cis-element reporter, Attagene multiplex mRNA; actives raise or lower the signal
# Summary of the method: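 Cells: HepG2, transiently transfected with cis-regulated reporter transcription units. Exposure: 24 h. Detection: RT-PCR plus capillary electrophoresis of FAM-labeled fragments. Analysis: bidirectional, DMSO as baseline.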
SMILES,AC50 [1],AC50 [2],outcome [3],outcome [4],outcome [5],outcome [6],outcome [7],outcome [8],outcome [9],outcome [10],outcome [1],outcome [2],AC50 [4],AC50 [5],AC50 [7],AC50 [9],AC50 [10],AC50 [6]
[2H]C1([2H])[n+]2ccccc2-c2cccc[n+]2C1([2H])[2H],90.7 µM (active),78.7 µM (active),inactive,inactive,inactive,inactive,inactive,inactive,inactive,inactive,,,,,,,,
O=S(=O)(O)C(F)(F)C(F)(F)C(F)(F)C(F)(F)C(F)(F)C(F)(F)C(F)(F)C(F)(F)F,128 µM (active) and 48.9 µM (active),134 µM (active),inactive,inactive,inactive,,inactive,inactive,inactive,inactive,inactive,inactive,102 µM (active),153 µM (active),56.1 µM (active) and 233 µM (active),143 µM (active) and 58.9 µM (active) and 223 µM (active),44.4 µM (active),
Cc1cc(C)nc(NC(=O)NS(=O)(=O)c2ccccc2C(=O)OC2COC2)n1,,,inactive,,inactive,,inactive,inactive,inactive,inactive,inactive,inactive,79 µM (active),,,,,71 µM (active)
CCc1ccc(C(=O)NN(C(=O)c2cc(C)cc(C)c2)C(C)(C)C)cc1,,,inactive,,inactive,inactive,inactive,inactive,inactive,inactive,inactive,inactive,16.5 µM (active),,,,,
COC(=O)c1ccccc1S(=O)(=O)NC(=O)N(C)c1nc(C)nc(OC)n1,,,inactive,inactive,inactive,inactive,inactive,inactive,inactive,inactive,inactive,inactive,,,,,,
O=C1c2ccccc2C(=O)N1SC(Cl)(Cl)Cl,,,inactive,inactive,inactive,inactive,inactive,inactive,inactive,inactive,inactive,inactive,,,,,,
COP(=S)(OC)Oc1ccc(SC)c(C)c1,,,inactive,inactive,inactive,,inactive,inactive,inactive,inactive,inactive,inactive,,,,,,17.7 µM (active)
N#Cc1c(Cl)c(Cl)c(Cl)c(C#N)c1Cl,,,inactive,inactive,inactive,inactive,inactive,inactive,inactive,inactive,inactive,inactive,,,,,,
Oc1cc(Cl)ccc1Oc1ccc(Cl)cc1Cl,,13.4 µM (active),inactive,inactive,inactive,,inactive,inactive,inactive,inactive,inactive,inactive,11.3 µM (active) [middle of 4 runs],,7.09 µM (active) and 17.9 µM (active) and 5.97 µM (active),,5.97 µM (active),
CNC(=O)Oc1cccc(N=CN(C)C)c1,,,inactive,inactive,inactive,,inactive,inactive,,,inactive,inactive,,,,70.8 µM (active),33.6 µM (active),91.4 µM (active)
COC(=O)c1ccccc1CS(=O)(=O)NC(=O)Nc1nc(OC)cc(OC)n1,,125 µM (active),inactive,inactive,inactive,inactive,inactive,inactive,inactive,inactive,inactive,inactive,,,,,,
COP(=S)(OC)Oc1ccc([N+](=O)[O-])cc1,,,inactive,inactive,inactive,inactive,inactive,inactive,inactive,inactive,inactive,inactive,,,,,,
O=C(Nc1ccccc1)Nc1cnns1,,,inactive,,inactive,inactive,inactive,inactive,inactive,inactive,inactive,inactive,90.3 µM (active),,,,,
CNC(=O)Oc1ccccc1OC(C)C,,,inactive,inactive,inactive,inactive,inactive,inactive,inactive,inactive,inactive,inactive,,,,,,
Cc1[nH]c(=O)n(C(C)(C)C)c(=O)c1Cl,,,inactive,inactive,inactive,inactive,inactive,inactive,inactive,inactive,inactive,inactive,,,,,,
Oc1ccc(Cl)cc1Cc1ccccc1,,11.1 µM (active),inactive,inactive,inactive,,inactive,inactive,inactive,inactive,inactive,inactive,14.9 µM (active),,16.3 µM (active),20.4 µM (active),20.2 µM (active),
Clc1ccccc1-c1nnc(-c2ccccc2Cl)nn1,,,inactive,inactive,inactive,inactive,inactive,inactive,inactive,inactive,inactive,inactive,,,,,,
CNC(=O)CSP(=S)(OC)OC,,,inactive,inactive,inactive,inactive,inactive,inactive,inactive,inactive,inactive,inactive,,,,,,
CC1(c2ccc(Oc3ccccc3)cc2)OC(=O)N(Nc2ccccc2)C1=O (stereo not given),,,inactive,inactive,inactive,inactive,inactive,inactive,inactive,inactive,inactive,inactive,,,,,,
CN1CSC(=S)N(C)C1,,,inactive,inactive,inactive,inactive,inactive,inactive,inactive,inactive,inactive,inactive,,,,,,
CC[C@H](C)[C@H]1O[C@]2(C=C[C@@H]1C)C[C@@H]1C[C@@H](C/C=C(\C)[C@@H](O[C@H]3C[C@H](OC)[C@@H](O[C@H]4C[C@H](OC)[C@@H](O)[C@H](C)O4)[C@H](C)O3)[C@@H](C)/C=C/C=C3\CO[C@@H]4[C@H](O)C(C)=C[C@@H](C(=O)O1)[C@]34O)O2 (tested in a mixture with another compound),,,inactive,inactive,inactive,inactive,inactive,inactive,inactive,inactive,inactive,inactive,,,,,,
O=[N+]([O-])c1c(Cl)c(Cl)c(Cl)c(Cl)c1Cl,,,inactive,,inactive,,inactive,inactive,inactive,inactive,inactive,inactive,90.8 µM (active),,,,,12.9 µM (active)
ClC1C(Cl)C(Cl)C(Cl)C(Cl)C1Cl (stereo not given),,100 µM (active) and 69.6 µM (active),inactive,inactive,inactive,,inactive,inactive,inactive,inactive,inactive,inactive,,,8.89 µM (active),,,
CC(C)(C)C(O)/C(=C\c1ccc(Cl)cc1Cl)n1cncn1 (stereo not given),,,inactive,inactive,inactive,inactive,inactive,inactive,inactive,inactive,inactive,inactive,,,,,,
O=[N+]([O-])/N=C1\NCCN1Cc1ccc(Cl)nc1,,,inactive,inactive,inactive,inactive,inactive,inactive,inactive,inactive,inactive,inactive,,,,,,
